From the supplement of paper PMC6555819

Assays:
Test in all cases: PBM binding z-score (relative to random genomic background probes); higher = stronger binding; sequences stand for … in GC…GCGATTGACAGCGTAGAATGAAGG
[1] = tested on: FXR:RXRa (NR concentration 270 nM, RXRa partner concentration 90 nM)
Procedure, shortened: (§1)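 The probes on custom Agilent 4×180K protein-binding microarrays were double-stranded, with 34-nt variable regions bearing direct-repeat seeds, single-nucleotide variants, half-site ablations and random human genomic background sequences. Incubation lasted 1 h with ligand-free nuclear receptor dimers in PBS pH 7.4, 2% milk, 0.02% Triton X-100, 1 mM DTT, 0.2 mg/mL BSA and 0.4 mg/ml salmon testes DNA. Antibodies against each partner (one per run) detected bound dimers, and fluorescence scans were regression-normalized. Binding z-scores take the random background probes as reference.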

[2] = tested on: LXRa:RXRa (NR concentration 270 nM, RXRa partner concentration 90 nM)
Procedure, shortened: as §1

[3] = tested on: LXRa homodimer (NR concentration 270 nM)
Procedure, shortened: as §1

[4] = tested on: LXRb:RXRa (NR concentration 270 nM, RXRa partner concentration 90 nM)
Procedure, shortened: as §1

[5] = tested on: LXRb homodimer (NR concentration 270 nM)
Procedure, shortened: as §1

[6] = tested on: PPARa:RXRa (NR concentration 270 nM, RXRa partner concentration 90 nM)
Procedure, shortened: as §1

[7] = tested on: PPARg:RXRa (NR concentration 180 nM, RXRa partner concentration 90 nM)
Procedure, shortened: as §1

[8] = tested on: PPARg:RXRa 270nM:90nM, anti-RXR (NR concentration 270 nM, RXRa partner concentration 90 nM)
Procedure, shortened: as §1

[9] = tested on: PPARg:RXRa 30nM:10nM, anti-RXR (NR concentration 30 nM, RXRa partner concentration 10 nM)
Procedure, shortened: as §1

[10] = tested on: PPARg:RXRa 90nM:30nM, anti-RXR (NR concentration 90 nM, RXRa partner concentration 30 nM)
Procedure, shortened: as §1

[11] = tested on: PPARg:RXRa DBDmut IVT, anti-RXR (DBD mutation: RXRa K156A/R161A, NR concentration 270 nM, RXRa partner concentration 90 nM)
Procedure, shortened: as §1

[12] = tested on: PPARg:RXRa IVT, anti-PPARg (NR concentration 270 nM, RXRa partner concentration 90 nM)
Procedure, shortened: as §1

[13] = tested on: PPARg DBDmut:RXRa IVT, anti-PPARg (DBD mutation: PPARg1 K132A/R137A, NR concentration 270 nM, RXRa partner concentration 90 nM)
Procedure, shortened: as §1

[14] = tested on: PPARg DBDmut IVT, anti-PPARg (DBD mutation: PPARg1 K132A/R137A, NR concentration 270 nM)
Procedure, shortened: as §1

[15] = tested on: PPARg homodimer (NR concentration 180 nM)
Procedure, shortened: as §1

[16] = tested on: PXR:RXRa (NR concentration 270 nM, RXRa partner concentration 90 nM)
Procedure, shortened: as §1

[17] = tested on: PXR homodimer (NR concentration 270 nM)
Procedure, shortened: as §1

[18] = tested on: RARa:RXR (NR concentration 270 nM, RXRa partner concentration 90 nM)
Procedure, shortened: as §1

[19] = tested on: RARa homodimer (NR concentration 270 nM)
Procedure, shortened: as §1

[20] = tested on: RARb:RXRa (NR concentration 270 nM, RXRa partner concentration 90 nM)
Procedure, shortened: as §1

| Sequence | PBM binding z-score [1] | PBM binding z-score [2] | PBM binding z-score [3] | PBM binding z-score [4] | PBM binding z-score [5] | PBM binding z-score [6] | PBM binding z-score [7] | PBM binding z-score [8] | PBM binding z-score [9] | PBM binding z-score [10] | PBM binding z-score [11] | PBM binding z-score [12] | PBM binding z-score [13] | PBM binding z-score [14] | PBM binding z-score [15] | PBM binding z-score [16] | PBM binding z-score [17] | PBM binding z-score [18] | PBM binding z-score [19] | PBM binding z-score [20] |
| --- | --- | --- | --- | --- | --- | --- | --- | --- | --- | --- | --- | --- | --- | --- | --- | --- | --- | --- | --- | --- |
| AGAATGAGGGTATTAAGATCAGGGAATTGCGGTC | 0.048 | 0.136 | -0.107 | -0.105 | 0.211 | 0.659 | 0.403 | 0.28 | 0.322 | 0.102 | 1.71 | 0.923 | 0.443 | 0.824 | 0.506 | 0.0196 | 0.451 | 0.253 | 0.44 | 0.4 |
| AGAATGAGGTTATACGTAGATCAGAGAAGAAAGT | 2.4 | 1.86 | 0.0397 | 1.57 | 0.2 | 3.2 | 2.36 | 2.1 | 0.792 | 1.45 | 3.8 | 2.41 | 0.986 | 0.988 | 1.35 | 1.1 | 0.455 | 1.51 | 0.376 | 1.38 |
| GCGACTGGGGCATCAGCAGGGTACCATAACTTAA | -0.653 | -0.542 | -0.531 | 0.192 | -0.913 | 0.58 | 0.759 | 0.382 | -0.46 | -0.166 | 3.75 | 2.79 | -0.747 | -0.946 | -0.494 | -0.289 | -0.457 | -0.268 | -1.05 | 0.517 |
| AGTCAAAGTTCATCTAGGTAACGGAAGATATGCT | 6.87 | 6.02 | 4.37 | 3.7 | 1.73 | 4.86 | 6.85 | 6.48 | 3.55 | 5.62 | 0.826 | 4.12 | 1.91 | 0.45 | 3.26 | 5.42 | 7.16 | 3.87 | 2.15 | 4.94 |
| CCTACTGGGCCACGAAGGGTCATTGATTCAGTGA | 2.42 | 2.97 | 0.54 | 2.41 | -0.798 | 3.68 | 3.11 | 3.45 | 1.17 | 2.58 | 4.42 | 5.28 | -0.0977 | -1.2 | 1.51 | 3.23 | 0.0111 | 3.46 | 0.673 | 2.82 |
| TAGCCTAGGTCTTGCGGGCCAGTATAGTGTCGGC | -0.844 | -0.906 | -0.807 | -1.17 | -1.2 | -0.636 | -0.663 | -0.775 | -0.745 | -1.05 | -0.581 | -0.0643 | -0.303 | -0.84 | -1.39 | -1.05 | -1.29 | -0.863 | -1.17 | -0.327 |
| CCTGCTGGGCCACGAAAGGTCATTGATTCAGTGA | 3.41 | 5.49 | 4.48 | 4.19 | 0.0525 | 4.2 | 1.59 | 3.23 | 0.385 | 2.27 | 1.93 | 2.25 | -0.596 | -0.339 | 5.05 | 5.52 | 1.38 | 5.76 | 2.23 | 4.05 |
| ACAGACAGGTGATGAAGGTATCTCAGGCTATCAT | -0.127 | -0.162 | -0.557 | -0.354 | -0.55 | -0.193 | 0.506 | -0.135 | -0.034 | -0.24 | -0.101 | 0.167 | -0.0054 | -0.542 | 0.117 | -0.369 | 0.175 | -0.241 | -0.481 | 0.0103 |
| CCTTTCGGGTCACTGACAGGTTATAGCATTTGGA | 5.71 | 4.35 | 0.279 | 3.33 | 0.0515 | 5.09 | 3.95 | 4.25 | 1.43 | 3.06 | 3.4 | 3.43 | 0.931 | 0.0693 | 2.97 | 3.79 | 0.121 | 4.74 | 0.858 | 4.04 |
| ATATGTAGCTTACATCCGGGTCATTCAGGCTATG | 1.18 | 1.36 | 0.618 | 1.73 | 0.372 | 2.39 | 0.959 | 0.733 | 0.448 | 0.268 | 0.48 | 1.48 | 1.08 | 0.976 | 0.783 | 2.42 | 1.38 | 2.54 | 0.0612 | 1.31 |
| CCGACTGGGGCATAAGGTTATCATAAGCCAGCCC | 0.297 | 0.921 | -0.134 | 0.498 | -1.15 | 1.94 | 2.31 | 3.06 | 1.39 | 3.18 | 2.88 | 3.27 | -0.987 | -0.567 | 1.33 | 0.386 | 0.0103 | 1.34 | -0.22 | 1.32 |
| ATATGTAGGTTAGCTGGGGGCATTCAGACTAGGC | 0.978 | 3.73 | 0.963 | 4.51 | 9.63 | 4.09 | 4.83 | 4.61 | 2.3 | 3.72 | 6.79 | 6.14 | 4.18 | 5.68 | 1.96 | 4.39 | 1.88 | 2.5 | 1.27 | 2.25 |
| TGTCAAGGTTCAAAGGTAACGTAAGTATCCACAC | 6.06 | 5.12 | 1.39 | 3.74 | 0.581 | 5 | 6.29 | 6.26 | 3.14 | 5.92 | -0.0297 | 3.17 | 0.246 | 0.633 | 3.16 | 4.14 | 0.595 | 5.82 | 0.446 | 3.32 |
| AGTCAAAGTTCAGGACTAGGTAACGTAAAGCACG | 3.95 | 3.56 | 1.18 | 1.7 | 0.0894 | 3.41 | 4.81 | 5.05 | 2.27 | 4.21 | 0.593 | 3.09 | 0.657 | 0.484 | 1.73 | 2.41 | 1.04 | 2.4 | 1.11 | 4.13 |
| CCTTCTGGGCCAAAAAGGTCATTGATGCCGATAA | 3.46 | 4.33 | 2.97 | 3.9 | 0.645 | 4.48 | 2.52 | 3.9 | 1.16 | 2.59 | 3.91 | 3.68 | -0.102 | -0.685 | 3.67 | 4.74 | 4.12 | 5.1 | 1.14 | 3.83 |
| TCGAGTAGGTTAGTCGGGGTATTCAGCCAACATA | 0.000404 | -0.0351 | -0.315 | 0.411 | -0.451 | 0.421 | -0.245 | 0.44 | 1.24 | 0.688 | 2.12 | 1.56 | -0.225 | -0.287 | -0.0532 | -0.197 | -0.205 | 0.128 | -0.0281 | 0.0838 |
| ATCTCTAGGTATAGATAGTTCAGTGAATGCAAAT | 0.0439 | 0.281 | 0.536 | 0.328 | 0.404 | 0.225 | 0.685 | 0.289 | 0.345 | 0.323 | -0.0574 | 0.416 | 1.48 | 1.36 | 0.546 | 0.877 | 0.855 | 0.453 | 0.807 | 0.415 |
| TCTTGTAGATCAAGCAGGGTAAGAAAGCCTGAGT | 0.561 | -0.0537 | -0.634 | 0.0919 | -0.511 | 0.15 | -0.37 | 1.08 | 2.34 | 1.6 | 1.7 | 0.481 | -0.108 | -0.000734 | -0.854 | 0.136 | -0.0302 | 0.246 | -0.676 | -0.148 |
| CCTACTGGGCGAAAAAGGTCATTGATGCCGATAA | 3.16 | 3.79 | 2.59 | 3.91 | -0.182 | 4.45 | 1.67 | 3.1 | 0.977 | 1.93 | 0.836 | 1.94 | -0.234 | -0.941 | 2.25 | 4.39 | 1.04 | 4.66 | 0.67 | 3.68 |
